Bioassay records: PubChem, National Center for Advancing Translational Sciences (NCATS)
ALDH1A1 block: inhibitors of human aldehyde dehydrogenase 1A1; Purified ALDH1A1, NADH fluorescence, propionaldehyde substrate; AID 1030; 220,000 tested, 7.3% active; Potency, µM (titrated, usually from 75.3 µM), for the others: at the top dose activity, negative = inhibition, most hits filed as inhibitors; active means well fitted inhibition curve with a large enough effect, not every such curve was filed as active; inconclusive means small, poorly fitted or top-dose-only effect, or another doubt; inactive means no such curve, though single readings can be large or run the other way;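 further: plate controls were no enzyme wells and a reference inhibitor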
Target sequence (P00352 whole entry, looked up): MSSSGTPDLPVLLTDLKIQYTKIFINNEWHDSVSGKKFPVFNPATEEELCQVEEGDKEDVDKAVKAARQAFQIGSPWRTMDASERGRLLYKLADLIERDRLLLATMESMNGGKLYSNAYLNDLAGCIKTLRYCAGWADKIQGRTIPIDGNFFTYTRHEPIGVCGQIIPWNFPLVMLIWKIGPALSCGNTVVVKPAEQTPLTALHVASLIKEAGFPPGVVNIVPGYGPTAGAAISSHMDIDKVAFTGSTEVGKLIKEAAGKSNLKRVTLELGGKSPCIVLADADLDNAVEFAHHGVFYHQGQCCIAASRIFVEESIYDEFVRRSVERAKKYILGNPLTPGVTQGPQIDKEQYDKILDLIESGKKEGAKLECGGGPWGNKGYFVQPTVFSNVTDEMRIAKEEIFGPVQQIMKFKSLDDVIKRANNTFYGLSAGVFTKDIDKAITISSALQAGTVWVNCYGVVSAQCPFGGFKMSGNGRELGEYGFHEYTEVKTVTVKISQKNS
HPGD block: blocks human HPGD enzyme activity; P15428; Potency, µM, for the others: top-dose activity change, negative = inhibition, actives largely listed as inhibitors; 150,000 tested, 4.3% active; purified HPGD, NADH fluorescence kinetic, PGE2 substrate; active means well fitted inhibition curve with a large enough effect, not every such curve was filed as active; inconclusive means small, poorly fitted or top-dose-only effect, or another doubt; inactive means no such curve, though single readings can be large or run the other way; further: on the % scale 0 is the no-effect control and ±100 the full control effect
Target sequence (P15428 whole entry, looked up): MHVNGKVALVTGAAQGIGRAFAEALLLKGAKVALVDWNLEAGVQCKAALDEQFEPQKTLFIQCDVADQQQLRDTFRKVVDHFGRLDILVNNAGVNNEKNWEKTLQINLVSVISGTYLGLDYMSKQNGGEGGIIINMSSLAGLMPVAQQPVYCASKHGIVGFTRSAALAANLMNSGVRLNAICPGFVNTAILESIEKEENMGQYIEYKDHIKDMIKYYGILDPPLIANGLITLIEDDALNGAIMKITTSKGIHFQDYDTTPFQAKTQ
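NADH formation kinetics: reaction with 30 uM PGE2 and 1 mM NAD+ (final), 20 nM enzyme, Tris-HCl pH 8 with Tween 20, after 15 min compound preincubation at room temperature. Fluorescence change, last versus first of five reads.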
Luc counter: blocks Kinase-Glo luciferase, a counter-screen artifact. Q27757. Kinase-Glo luciferase, ATP luminescence, 8 min. Potency, µM (top dose mostly 38.3 µM), inactives show top-dose activity change, negative = inhibition, actives largely listed as inhibitors. 200,000 tested, 0.28% active. AID 1379; further: on the % scale 0 is the no-effect control and ±100 the full control effect; nearly all actives have a fitted effect of over 60% in size
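Kinase-Glo luciferase light output from ATP and luciferin was measured with 10 uM ATP, within the enzyme's linear range. Buffer: 50 mM imidazole pH 7.2, 50 mM KCl, 7 mM MgCl2, 0.01% Tween 20, 0.05% BSA; luminescence read after 8 min at ambient temperature.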
HTT ATP protect: protects HTT-Q103 PC12 cells, measured by ATP; PC12 HTT-Q103 induced, cytoprotection, ATP luminescence, 40 h; 230,000 tested, 0.14% active; Potency, µM (highest dose often 56.4 µM), for inactives: cytoprotection (ATP increase), actives largely listed as activators; further: % of control where 0% means no effect; nearly all actives have a fitted effect of over 45% in size
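Compounds were screened for protection of PC12 cells against cell death after tebufenozide induction (100 nM final) of mutant Huntingtin exon 1 (Q103) fused to GFP.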
HTT aggregate: reduces HttQ103-GFP aggregates in PC12 cells; PC12 HttQ103-GFP aggregates, Acumen cytometry, 40 h; Potency, µM (titrated, usually from 46.1 µM), for inactives: at the highest dose activity change, negative = inhibition, actives largely listed as inhibitors; 220,000 tested, 1.1% active; AID 1688; further: on the % scale 0 is the no-effect control and ±100 the full control effect; nearly all actives have a fitted effect of over 60% in size
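Multiplexed with ATP-based cell death, this channel scores GFP aggregates in PC12 cells expressing inducible HTTex1-Q103-GFP. Induction used 100 nM tebufenozide; compounds were tested in concentration series.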
LMNA splice mod: modulators of lamin A splicing | 200,000 tested, 0.01% active | Potency, µM (top dose mostly 46.1 µM), inactives show at the top dose ratio change, negative = inhibition, usual class: inhibitors | HeLa LMNA splicing GFP/RFP minigene ratio, 48 h; active means well fitted inhibition curve with a large enough effect in the signal ratio, with a control signal flat, not every such curve was filed as active; inconclusive means small, poorly fitted or top-dose-only effect, or effect the other way, or a change in a side signal; the % refers to the signal ratio; further: on the % scale 0 is the no-effect control and ±100 the full control effect
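Read-out is the ratio of GFP to DsRed2 object intensity, acquired by 488 nm laser-scanning cytometry on HeLa lamin A-EGFP minigene reporter cells. Compound incubation 48 hrs at 37 °C in Opti-MEM with 2% FBS; DMSO 0.5% final.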
Active calls of the source: *; ? = inconclusive; . = not tested or not shown; [ ] = another dose, or the depositor's remark. Most compounds without a hit are left out; they make up all but 9% or so of the library. Unless noted, the call rests on the fitted dose curve; in most records, active means well fitted curve in the direction sought with a large enough effect; inconclusive means small, poorly fitted or top-dose-only effect, or another doubt; inactive means no such curve, though single readings can be large; an effect the other way counts as inactive or inconclusive. Potency means the concentration at half of the fitted maximal effect.

SMILES | ALDH1A1 block | HPGD block | Luc counter | HTT ATP protect | HTT aggregate | LMNA splice mod
[O-]C1=N/[N+](=C/c2ccccc2)CC1 | . | . | . | 6%[10 µM] | 0%[9.22 µM] | .
O=C(Nc1ccc(S(=O)(=O)NCCc2ccccc2)cc1)c1ccco1 | ? | -24% | 0% | -4% | 4% | ?
O=C(C1CCN(S(=O)(=O)c2cccc3nonc23)CC1)N1CCN(c2ccccc2F)CC1 | . | . | . | . | . | 2%[46 µM]
O=C(CCN1C(=O)c2cccc3cccc(c23)C1=O)NCC1CCCO1 (configuration not stated) | . | . | . | 10%[10 µM] | -25%[9.22 µM] | .
CC(=O)Nc1ccc2c(c1)ncn2C | 35µM* | 6% | -3% | 2%[1.9 µM] | -28% | -2%
CC(C)(C)c1ccc(S(=O)(=O)Nc2ccc(Cc3ccncc3)cc2)cc1 | 1.1µM* | -11% | -2% | -12%[10 µM] | ? | ?
O=C(Oc1ccc(N(Cc2cccs2)C2=NS(=O)(=O)c3ccccc32)cc1)c1ccccc1Cl | ? | -21% | 5% | -8%[10 µM] | 0% | 1%
CC(C)(C)c1cc(=O)[nH]c(SCc2ccccc2Cl)n1 | 4% | . | 0% | 0% | -7% | .
Cc1ccc(C(C#N)N2CCOCC2)cc1 (configuration not stated) | -11% | -6% | -5% | 4%[0.074 µM] | 1% | -2%
CCOC(=O)c1cc(-c2ccccc2)sc1NC(=O)c1ccc(OC)cc1 | ? | 3.5µM* | 1% | 11% | -1% | 13%
O=C1CC(N2CCN(c3ccc(F)cc3)CC2)C(=O)N1Cc1cccs1 (configuration not stated) | 14µM* | -11% | 15% | -8%[1.9 µM] | 7% | 3%
Cc1ccccc1-n1c(=O)cc(NCc2ccc3c(c2)OCO3)[nH]c1=O | 14µM* | -23% | 0% | -11%[10 µM] | -2% | ?
COC1=CC(=O)C(O)=C/C1=C\C=C\c1ccccc1 | 13µM* | 11µM* | -4% | . | . | ?
CCc1ccc(OCC(=O)NC(NC(=S)Nc2ccc(C)cc2C)C(Cl)(Cl)Cl)cc1 (configuration not stated) | -9% | -8% | -3% | -79% | -11% | ?
Cc1cc(C)nc(-n2nc(C)cc2NC(=O)CN2CCc3ccccc3C2)n1 | 25µM* | 4% | -1% | -8%[10 µM] | ? | ?
N#C/C(=C/c1cccc([N+](=O)[O-])c1)C(=O)Nc1ccccc1O | . | . | . | -1%[10 µM] | 3%[9.22 µM] | .
CCCc1nc2oc(C(=O)c3ccccc3)c(N)c2c2c1COC(C)(C)C2 | 10µM* | -16% | -3% | -11%[10 µM] | 5% | 6%
Cc1[nH]c2ccc(C(=O)N3CCCCC3)cc2c1C | 3% | . | 0% | -44% | -15% | -4%[46 µM]
CC1(C)CC(=O)C=C(Nc2cc(-c3ccccc3)[nH]n2)C1 | 4.5µM* | -6% | -1% | -18% | -36% | -10%
CC(C)COC(=O)n1ccc(C(=O)N2CCCCC2)n1 | -3% | 10µM* | 0% | 15% | 1% | 2%
CC1(C)C(=O)OC(/C=C/c2cccc([N+](=O)[O-])c2)C(C)(C)C1=O (configuration not stated) | . | . | . | 18%[10 µM] | 12%[9.22 µM] | .
CC(C)N1CC=C2C(C#N)=C(N)C(C#N)(C#N)C(c3ccccc3)C2C1 (configuration not stated) | ? | ? | -2% | -22% | 4% | 6%
CC(C)Nc1nc(C#N)nc(NC(C)C)n1 | 0% | -9% | 1% | 6% | ? | ?
CCc1nn2c(=O)cc(COC(=O)c3ccccc3NC(=O)COc3ccc(F)cc3)nc2s1 | . | . | . | . | . | 9%[46 µM]
CCOC(=O)/C=c1\s/c(=C(\C#N)C(=O)NC)n(-c2ccccc2)c1=O | -9% | -13% | 0% | -21% | 7% | -4%
SMILES | ALDH1A1 block | HPGD block | Luc counter | HTT ATP protect | HTT aggregate | LMNA splice mod
COc1ccc(-c2ccc(C(c3c(C)[nH][nH]c3=O)c3c(C)[nH][nH]c3=O)o2)c([N+](=O)[O-])c1 | 10µM* | . | -2% | 14% | -8% | ?
O=C(CCSc1ccccc1)Nc1nc2c(s1)CCCC2 | ? | -6% | -5% | -13% | -19% | ?
O=C(N/N=C/c1cccc([N+](=O)[O-])c1O)c1cccs1 | -9% | ? | -7% | 4%[10 µM] | 16µM* | ?
COc1ccccc1N1CCN(CC(=O)Nc2ccc3c(c2)OCCO3)CC1 | 22µM* | . | 0% | 6% | -11% | .
CC(=O)Nc1ccc(NC(=O)C2CC(=O)N(Cc3ccccc3)C2)cc1 (configuration not stated) | 3.5µM* | . | -2% | -11% | -15% | 6%[46 µM]
O=C(c1nc2ccccn2c1CN1CCC(Cc2ccccc2)CC1)N1CCCC1 | 11µM* | . | 4% | -31% | -18% | .
Cc1ccccc1-n1c(C)cc(/C=N/NC(=O)c2ccncc2)c1C | 32µM* | -17% | -4% | -24% | 32% | 10%
Cc1c(-c2ccccc2)sc(N)c1C(=O)N1CCOCC1 | 13µM* | 8.9µM* | 0% | -9% | 0% | 11%
Cc1nn(-c2ccccc2)c(Cl)c1/C=N/N1CCN(c2ccccn2)CC1 | -3% | . | 7% | 9% | 6% | ?
COc1ccc(C(=O)NCCSCc2ccc(C)cc2)cc1 | 2.2µM* | 0% | -1% | 31% | 0% | 0%[0.0737 µM]
O=Cc1ccc(-n2cc(C=O)c3ccccc32)cc1 | 11µM* | . | -1% | 9%[10 µM] | -10% | 11%[46 µM]
Cc1ccccc1OCc1nnc(SCC(=O)Nc2ccc3c(c2)OCO3)n1C | 8% | -16% | 2% | -28% | 5% | 24%
NC(=O)Cc1ccc(C(=O)c2ccc(Cl)cc2Cl)s1 | ? | . | 3% | 12% | -14% | .
Cc1ccc([N+](=O)[O-])cc1NC(=S)NC(=O)C(C)(C)C | 4.5µM* | 7.1µM* | -5% | -26% | 14% | 2%
O=C1C(c2cc(=O)c3ccccc3[nH]2)=C(O)c2ccccc21 | -7% | 14µM* | -19% | . | 12% | ?
CCOc1ccc(C(=O)NC(=S)Nc2ccccc2N2CCOCC2)cc1Br | 4µM* | -13% | -2% | 10%[10 µM] | -2% | ?
O=C(NCc1ccccc1)C1(c2ccccc2)CCN(S(=O)(=O)c2ccccc2)CC1 | 8.9µM* | -13% | -4% | 7% | -10% | 2%
Nc1nnc(-c2cccc(F)c2)s1 | . | . | . | -4%[10 µM] | -13%[9.22 µM] | .
CN(C)c1ccc(/C=N/NC(=O)c2ccn(C)n2)cc1 | ? | . | . | -10%[10 µM] | 14%[9.22 µM] | .
COc1ccc(N(CC(=O)Nc2ccc3c(c2)OCCO3)S(=O)(=O)c2cccnc2)cc1 | 14µM* | -18% | 1% | 7%[10 µM] | 6% | -8%
Nc1cccn2c(-c3ccc(Cl)c(Cl)c3)cnc12 | 25µM* | . | -5% | 6%[10 µM] | 4% | -2%[46 µM]
O=C(NNc1ccccc1[N+](=O)[O-])Nc1ccc(F)cc1 | ? | -2% | -5% | -9%[10 µM] | 10% | -17%
